Data from PubChem BioAssay.
For part of these data: Entries with a potency or affinity are not part of this list.

Tests used:
[1] = polyglutamine-triggered caspase-3 activation inhibitors, cell-based (AID 1583); conditions: polyglutamine-induced caspase-3 activation, cell assay; stronger effect = higher value;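 tested at 10 µM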
[2] = suppressors of polyQ aggregation in yeast, 75Q-TubU reporter (AID 1593); conditions: Yeast 75Q polyglutamine aggregation reporter
[3] = rescue of polyQ-huntingtin neuronal dysfunction in worms, whole organism, C. elegans mechanosensory neurons, N-terminal huntingtin (AID 1599); conditions: touch response, stronger effect = higher value
[4] = inhibitors of mitochondrial cytochrome c release, biochemical, purified mitochondria (AID 1603); conditions: stronger effect = lower value;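 also: mouse liver mitochondria challenged with calcium chloride; signal normalized to the plate average as 100%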
[5] = inhibitors of polyQ protein aggregation (AID 1604); conditions: polyglutamine-induced protein aggregation inhibition assay; stronger effect = higher value; tested at 2.5 µM

| Compound | inhibition [1] [%] | score [2] | rescue above control [3] | cytochrome c release ratio [4] | inhibition of aggregation [5] [%] |
| --- | --- | --- | --- | --- | --- |
| NC(CO)C(=O)NNCc1ccc(O)c(O)c1O (stereo not given) | 5.62 | 1.68 | 7.52 | 0.53 | 89.7 |
| Cc1nc2sccn2c(=O)c1CCN1CCC(=C(c2ccc(F)cc2)c2ccc(F)cc2)CC1 | -6.39 | 1.46 | 0 | 0.36 | 7.32 |
| Cn1cnc2c1c(=O)[nH]c(=O)n2C | 30.4 | 1.43 | -0.5 | 0.76 | 28.1 |
